TROY NFkB inh: inhibitors of TROY-driven NF-kB signaling, primary screen, Q293 LMP1-TROYcd cells, NF-kB luciferase, uHTS; Q293 LMP1-TROYcd NF-kB luciferase reporter, 4 h; 360,000 compounds, 0.98% hits; inhibition, % at 10 µM;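 active = compounds whose plate-normalised and pattern-corrected inhibition of the luciferase reporter signal at the single screening dose is 50% or more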
LGR2 inh: inhibitors of bursicon-induced LGR2 CRE-luciferase signal, primary screen, cell-based, HEK293, CRE-luciferase reporter, bursicon stimulation | bursicon-stimulated, 4 h | 380,000 compounds, 0.35% hits | inhibition, % at 9.99 µM | Drosophila bursicon receptor LGR2 (rickets);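 active = drop in luminescence signal, shown as inhibition above about 50% in the replicate tests, limit read from the data, passing the limit was not always enough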;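 also: agonist challenge used bursicon conditioned medium at about half maximal strength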
TWEAK Fn14 block: inhibitors of TWEAK-Fn14 signaling, primary screen, luciferase reporter cells, uHTS; TWEAK-stimulated Fn14 reporter cells, luciferase luminescence, 8 h; inhibition, % at 10 µM; 360,000 compounds, 2% hits; in the data active = inhibition above about 50%
HSP90 inh: HSP90 inhibitors, primary screen, cell lysate, luminescence | Heat shock protein HSP 90 (rabbit reticulocyte lysate; luciferase refolding) | Rabbit reticulocyte lysate, luciferase refolding luminescence, 3 h | inhibition, % at 5.6 µM | 290,000 compounds, 0.91% hits | AID 1789, 2009;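 active = inhibition above the screen-wide mean plus 3 SD, computed separately per campaign, cut at about 16% in these data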;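 also: inhibitors lower the luminescence because luciferase stays unfolded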
HSP90 confirm: HSP90 inhibitors, confirmation, cell lysate, luminescence; 2,300 compounds, 64% hits; rabbit reticulocyte lysate, luciferase refolding luminescence, 3 h; shares compounds with HSP90 inh; inhibition, % at 5.9 µM; AID 1846, 2009; in the data active = inhibition above about 18%
FLuc counter: firefly luciferase inhibitors, HSP90 counter-screen, confirmation, artefact control for HSP90 inhibitor project, biochemical, luminescence, triplicate; AID 1847, 2009; inhibition, % at 5.9 µM; shares compounds with HSP90 inh; purified native firefly luciferase; 2,300 compounds, 48% hits;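 active = inhibition above the mean inhibition of all tested sample wells plus 3 SD, cut at about 10% in these data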
Target sequence (P08659 whole entry, looked up): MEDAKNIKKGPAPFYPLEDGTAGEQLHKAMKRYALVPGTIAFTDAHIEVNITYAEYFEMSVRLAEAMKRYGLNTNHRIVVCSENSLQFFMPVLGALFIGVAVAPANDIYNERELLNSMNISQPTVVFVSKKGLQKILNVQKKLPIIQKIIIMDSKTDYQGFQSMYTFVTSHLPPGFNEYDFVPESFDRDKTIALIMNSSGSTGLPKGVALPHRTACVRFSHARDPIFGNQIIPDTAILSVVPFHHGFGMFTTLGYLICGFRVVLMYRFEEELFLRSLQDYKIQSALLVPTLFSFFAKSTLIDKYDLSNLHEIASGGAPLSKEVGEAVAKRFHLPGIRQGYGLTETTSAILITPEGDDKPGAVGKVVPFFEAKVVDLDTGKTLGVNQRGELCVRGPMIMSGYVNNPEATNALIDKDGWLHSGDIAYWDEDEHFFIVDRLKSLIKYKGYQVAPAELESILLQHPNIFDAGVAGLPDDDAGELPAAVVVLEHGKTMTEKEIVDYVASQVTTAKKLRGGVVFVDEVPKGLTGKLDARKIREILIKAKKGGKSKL
Of the large screens only hits and unclear results are named; the others gave an inactive call (follow-up assays come after a bar, where shown). Shown are actives, neighbours in structure and some others; about 2.2% of the full set was active somewhere.

COC(=O)c1ccc(-c2nc(CN3CCN(C(=O)c4ccco4)CC3)c(C)o2)cc1	none (no result: HSP90 inh)
Cc1cnc(NC(=O)C2COc3ccccc3O2)s1 (stereo not given)	TROY NFkB inh 60, TWEAK Fn14 block 95, HSP90 inh 46 (no result: LGR2 inh) | HSP90 confirm 70 | FLuc counter 70
O=C(c1cccc(-c2ccccc2F)c1)N1CC[C@@H](N2CCC(O)CC2)[C@H](O)C1	HSP90 inh 84 | HSP90 confirm inactive | FLuc counter inactive
COc1cccc(C(=O)Nc2nnc(C(C)C)s2)c1	HSP90 inh 22 (no result: LGR2 inh) | HSP90 confirm 34 | FLuc counter 22
COc1ccc2c3c(n(C)c2c1)[C@@H](CO)N(C(=O)CC1CC1)CC31CCN(C(=O)NC(C)C)CC1	none (no result: TROY NFkB inh, TWEAK Fn14 block, HSP90 inh)
CCC(=O)Nc1cccc(-c2ccc(N3CCC(C)CC3)nn2)c1	LGR2 inh inconclusive, TWEAK Fn14 block 60, HSP90 inh 33 | HSP90 confirm 66 | FLuc counter 45
O=C(O)CCCNc1cc(N2CCC3(CC2)OCCO3)c2noc3c2c1C(=O)c1ccccc1-3	HSP90 inh 31.2 (no result: TROY NFkB inh, LGR2 inh, TWEAK Fn14 block) | HSP90 confirm 29.6 | FLuc counter 28.8
CN1C(=O)c2cc(NC(=O)c3ccc(F)cc3)ccc2OC[C@H]2O[C@@H](CC(=O)NC3CCC3)CC[C@H]21	none (no result: TROY NFkB inh, TWEAK Fn14 block, HSP90 inh)
O=C(Nc1cccc2nsnc12)c1ccc(-c2ccc(Br)cc2)o1	none
Cc1nc(-c2cccc(NC(=O)c3ccc(Br)o3)c2)cs1	none
O=C(Nc1cc(S(=O)(=O)N2CCOCC2)ccc1Cl)c1cc([N+](=O)[O-])ccc1Cl	TWEAK Fn14 block 77 (no result: LGR2 inh, HSP90 inh)
COC(=O)C1CCCCN1C(=O)c1cc(COc2cccc3cnccc23)on1 (stereo not given)	none
C[C@@H]1CN([C@H](C)CO)C(=O)Cc2cc(NC(=O)Cn3cnnn3)ccc2O[C@H]1CN(C)C(=O)Nc1ccc(F)cc1	none (no result: TROY NFkB inh, TWEAK Fn14 block, HSP90 inh)
c1csc(-c2nc(CN3CCSCC3)cs2)c1	LGR2 inh inconclusive, TWEAK Fn14 block 60, HSP90 inh 27 | HSP90 confirm 55 | FLuc counter 31
C[C@H](CO)N1C[C@H](C)[C@@H](CN(C)C(=O)c2ccccc2)OCCCC[C@H](C)Oc2ccc(N(C)C)cc2C1=O	none (no result: TROY NFkB inh, TWEAK Fn14 block, HSP90 inh)
Cc1c(C(=O)NCc2ccc3c(c2)OCO3)oc2ccc(S(=O)(=O)N3CCCCCC3)cc12	none (no result: LGR2 inh)
CC(C)(C)c1ccc(C(=O)Nc2ccc(CC(=O)O)cc2)o1	TROY NFkB inh 55.1, TWEAK Fn14 block 87.7, HSP90 inh 22.4 | HSP90 confirm 23.2 | FLuc counter inactive
S=C(NCCc1ccccn1)NC1CCCCC1	HSP90 inh 22.9 | HSP90 confirm inactive | FLuc counter inactive
CCc1nc2ccc(C(=O)O)cc2nc1CC	HSP90 inh 74.8 | HSP90 confirm 63.4 | FLuc counter 51.4
CCCNC(=O)N(C)C[C@H]1Oc2ncc(Br)cc2C(=O)N([C@H](C)CO)C[C@@H]1C	none (no result: TROY NFkB inh, TWEAK Fn14 block, HSP90 inh)
CC(C)c1ccc(NCCC(=O)c2cccs2)cc1	HSP90 inh 28.8 | HSP90 confirm 34.8 | FLuc counter inactive
COc1ccc(C2C(=O)c3ccccc3C2=O)cc1	none (no result: LGR2 inh)
Cc1c(C(=O)O)cccc1-n1c(C)cc(C=O)c1C	HSP90 inh 22.2 | HSP90 confirm 19.4 | FLuc counter inactive
COc1ccc2c3c(n(C)c2c1)[C@@H](CO)N(Cc1ccccc1F)CC31CCN(C(=O)C2CCCC2)CC1	none (no result: TROY NFkB inh, TWEAK Fn14 block, HSP90 inh)
COc1ccc(C(=O)Nc2ccc3ccccc3c2)cc1	LGR2 inh 74, TWEAK Fn14 block 72, HSP90 inh 34 | HSP90 confirm 63 | FLuc counter 53
Cc1cc(C(=O)Nc2ccc(N3CCCCC3)cc2)no1	LGR2 inh inconclusive, TWEAK Fn14 block 73, HSP90 inh 24 | HSP90 confirm 50 | FLuc counter 36
C[C@@H]1CN([C@@H](C)CO)C(=O)c2cc(-c3cncnc3)cnc2O[C@@H]1CN(C)Cc1ccc(Oc2ccccc2)cc1	none (no result: TROY NFkB inh, TWEAK Fn14 block, HSP90 inh)
C/C=C/c1ccc2c(c1)O[C@@H](CN(C)C(=O)c1ccc(F)cc1)[C@H](C)CN([C@@H](C)CO)S2(=O)=O	none (no result: TROY NFkB inh, TWEAK Fn14 block, HSP90 inh)
O=C(NNC(=S)Nc1cccc(C(F)(F)F)c1)c1cccc(Cl)c1	TWEAK Fn14 block 62
O=C1CCCCC1Sc1nnc(-c2ccc3c(c2)OCO3)o1 (stereo not given)	TROY NFkB inh 87, TWEAK Fn14 block 104, HSP90 inh 75 (no result: LGR2 inh) | HSP90 confirm 93 | FLuc counter 79
CNC(=O)c1c(O)c2cccc3c2n(c1=O)CC3	TWEAK Fn14 block 53 (no result: TROY NFkB inh, LGR2 inh)
N#C[C@H]1[C@@H](c2ccccc2-c2ccccc2F)[C@@H](CO)N1C(=O)C1CC1	none (no result: TROY NFkB inh, TWEAK Fn14 block, HSP90 inh)
COC(=O)c1ccc2nc(-c3ccc4c(c3)OCO4)cn2c1	LGR2 inh 82.9, TWEAK Fn14 block 89.0, HSP90 inh 17.5 | HSP90 confirm 72.7 | FLuc counter 65.3
c1cnc2nc(-c3ccc4c(c3)OCO4)cn2c1	none
CCCCNS(=O)(=O)c1ccc2nc(SCC(N)=O)[nH]c2c1	none
COC(=O)c1cc(=O)n(Cc2ccc3c(c2)OCO3)c(=Nc2ccc(F)cc2)s1	LGR2 inh inconclusive
C[C@@H](NC(=O)C[C@H]1C[C@@H]2c3cc(NC(=O)CN(C)C)ccc3O[C@@H]2[C@@H](CO)O1)c1ccccc1	none (no result: TROY NFkB inh, TWEAK Fn14 block, HSP90 inh)
CO[C@@H]1CN(C)C(=O)c2cc(NC(=O)c3ccccc3)ccc2OC[C@H](C)N(C(=O)CN(C)C)C[C@@H]1C	none (no result: TROY NFkB inh, TWEAK Fn14 block, HSP90 inh)
CCc1ccn2cc(-c3ccc4c(c3)OCO4)nc2c1	TROY NFkB inh 65.6, LGR2 inh 97.3, HSP90 inh 73.3 | HSP90 confirm 85.6 | FLuc counter 84.7
O=C(O)c1cccc(N2C(=O)/C(=C/c3ccc([N+](=O)[O-])cc3)C=C2c2ccccc2)c1	LGR2 inh inconclusive, TWEAK Fn14 block 51.8
CN(C)CCCNC(=O)C[C@@H]1C=C[C@@H](NC(=O)Cc2cccnc2)[C@H](CO)O1	none (no result: TROY NFkB inh, TWEAK Fn14 block, HSP90 inh)
O=C1c2cc(Cl)ccc2-c2c(O)cc(Cl)cc21	TWEAK Fn14 block 54 (no result: HSP90 inh)
C[C@H](CO)N1C[C@H](C)[C@@H](CN(C)C)Oc2ccc(NC(=O)CCCN(C)C)cc2CC1=O	none (no result: TROY NFkB inh, TWEAK Fn14 block, HSP90 inh)
CC(C)C(=O)Nc1ccc2c(c1)C(=O)N(C)[C@@H]1CC[C@H](CC(=O)NCc3ccccc3F)O[C@H]1CO2	none (no result: TROY NFkB inh, TWEAK Fn14 block, HSP90 inh)
